The record followed here is PubChem BioAssay (EPA / NIEHS).

By AC50 is commonly meant the concentration giving half of the maximal activity seen.

The source made the active and inactive calls. How the source made its calls: active means hit-call score of the fitted dose curve at least 0.9, where 1 is the maximum; inactive means score below 0.9.

The test can be described thus: ATG_GLI_CIS: Attagene CIS-FACTORIAL HepG2 Assay for human Zinc Finger Protein GLI1 (AID 2282945). The following applies: HepG2, Attagene cis-factorial reporter mRNA, GLI element; actives raise or lower the signal. On the procedure: ATG_CIS is a cell-based, multiplexed-readout assay that uses HepG2, a human liver cell line, with measurements taken at 24 hours after chemical dosing in a 24-well plate.ATG_GLI_CIS is one of 52 assay component(s) measured or calculated from the ATG_CIS assay. It is designed to make measurements of mRNA induction, a form of inducible reporter, as detected with fluorescence intensity signals by Reverse transcription polymerase chain reaction (RT-PCR) and Capillary electrophoresis technology.Data from the assay component ATG_GLI_CIS was analyzed into 1 assay endpoint. This assay endpoint, ATG_GLI_CIS, was analyzed with bidirectional fitting relative to DMSO as the negative control and baseline of activity. Using a type of inducible reporter, measures of mRNA for gain or loss-of-signal activity can be used to understand the reporter gene at the transcription factor-level as they relate to the gene GLI1. Furthermore, this assay endpoint can be referred to as a primary readout, because this assay has produced multiple assay endpoints where this one serves a reporter gene function. To generalize the intended target to other relatable targets, this assay endpoint is annotated to the dna binding intended target family, where the subfamily is zinc finger.
Human liver HepG2 cells are transiently transfected with multiple reporter transcription units (MRTUs) in 6-well plates using FuGene 6 reagent (Roche; 3 ml FuGene/1 mg DNA). The MRTU constructs are regulated by a cis-regulating element (promoter). […] A major difference between the CIS and TRANS system is that in CIS activities of endogenous TFs are measured, whereas the TRANS assay evaluates changes in activities of exogenous, chimeric NR-Gal4 proteins. […] At the end of 24 hour incubation, total RNA was isolated using TriZol reagent (Invitrogen). The isolated RNA is then reverse-transcribed using oligo(dT) primer and Mo-MLV reverse transcriptase (Invitrogen) with DNAse I (Ambion) treatment for 30 min. The one-tenth of the produced cDNA was amplified by PCR using Taq DNA polymerase (Invitrogen) and two reporter sequence-specific primers. The PCR products were fluorescently labeled by primer extension with 6-arboxyfluorescein (6-FAM) 5'-labeled reporter sequence-specific primer (2 min at 95 C, 20 s at 68 C and 10 min at 72 C) and these products were digested with 5U of HpaI (New England Biolabs) for 2h at 37 C. The fragments were purified using Qiaquick PCR columns (Qiagen), analyzed on an ABI 3130xL genetic analyzer (Applied Biosystems) with peak positions identified by using a set of X-rhodamine (ROX)-labeled MapMarker1000 molecular weight standards (BioVentures). The raw capillary electrophoresis data was processed using Attagraph software (Attagene).
Consider `CCCCN(CC)c1c([N+](=O)[O-])cc(C(F)(F)F)cc1[N+](=O)[O-]`, for which the molecule was classed as inactive.

On to `CC(C)[C@H](C(=O)O[C@H](C#N)c1cccc(Oc2ccccc2)c1)c1ccc(Cl)cc1`, for which the outcome was inactive.

As to `Cc1cc(C2CC2)nc(Nc2ccccc2)n1`, the result was inactive.

Turning to `C=C(C)[C@H]1Cc2c(ccc3c2O[C@@H]2COc4cc(OC)c(OC)cc4[C@@H]2C3=O)O1`, the call was inactive.

As to `CCCCOC(=O)[C@@H](C)Oc1ccc(Oc2ccc(C#N)cc2F)cc1`, the call was inactive.

In the case of `CC(Oc1cccc(Cl)c1)C(=O)O` (stereo not given), the molecule was called inactive.

With `CC(C)N(C(=O)SCC(Cl)=C(Cl)Cl)C(C)C`, the outcome was inactive.

`CN(C)NC(=O)CCC(=O)O`: the molecule was classed as inactive.

On to `CSc1nc(NC(C)C)nc(NC(C)C)n1`, for which the call was inactive.

As to `C[N+]1(C)CCCCC1`, the molecule was called inactive.

Consider `FC(F)C(F)(F)OCC(Cn1cncn1)c1ccc(Cl)cc1Cl` (stereo not given), for which the outcome was inactive.

Take `CCC(=NOC/C=C/Cl)C1=C(O)CC(C2CCOCC2)CC1=O` (stereo not given): the molecule was called inactive.

With `CCOP(=S)(OCC)SCCSCC`, the result was inactive.

On to `CCCSP(=O)(OCC)SCCC`, for which the call was inactive.

With `CCC(=O)Nc1ccc(Cl)c(Cl)c1`, the outcome was inactive.

`CN(C)C(=O)Nc1cccc(C(F)(F)F)c1`: the result was inactive.

With `CNc1cnn(-c2cccc(C(F)(F)F)c2)c(=O)c1Cl`, the molecule was called inactive.

As to `CC1=NNC(=O)N(/N=C/c2cccnc2)C1`, the outcome was inactive.

For the molecule `CC1(C(=O)Nc2ccc(O)c(Cl)c2Cl)CCCCC1`, the molecule was classed as inactive.

Turning to `CCOP(=O)(NC(C)C)Oc1ccc(SC)c(C)c1` (stereo not given), the molecule was classed as inactive.

On to `Cc1nn(-c2cc(NS(C)(=O)=O)c(Cl)cc2Cl)c(=O)n1C(F)F`, for which the outcome was inactive.

Consider `C[Si](Cn1cncn1)(c1ccc(F)cc1)c1ccc(F)cc1`, for which the outcome was inactive.

With `O=C(O)c1cc(Oc2ccc(C(F)(F)F)cc2Cl)ccc1[N+](=O)[O-]`, the call was inactive.

With `CCc1cccc(C)c1N(C(=O)CCl)C(C)COC` (stereo not given), the outcome was inactive.

In the case of `Cc1ccn2nc(S(=O)(=O)Nc3c(F)cccc3F)nc2n1`, the result was inactive.

Consider `COc1cc(OC)nc(Sc2cccc(Cl)c2C(=O)O)n1`, for which the result was inactive.

For `Nc1c(Cl)cc([N+](=O)[O-])cc1Cl`, the call was inactive.

For the molecule `S=C1NCCN1`, the result was inactive.

As for `CC(C1CC1)C(O)(Cn1cncn1)c1ccc(Cl)cc1` (stereo not given), the molecule was classed as inactive.

In the case of `C#CCC1=C(C)C(OC(=O)C2C(C=C(C)C)C2(C)C)CC1=O` (stereo not given), the half-maximal activity concentration (AC50) was 73.2 µM (active).

Regarding `CCOP(=S)(OCC)Oc1cc(C)nc(C(C)C)n1`, the call was inactive.

Take `CC(=NC#N)N(C)Cc1ccc(Cl)nc1`: the call was inactive.

As to `CNC(=O)Oc1cccc2c1OC(C)(C)O2`, the molecule was classed as inactive.

Regarding `CCCCOC(=O)c1ccccc1C(=O)O`, the outcome was inactive.

Take `CCOP(=S)(OCC)OC(Cl)C(Cl)(Cl)Cl` (stereo not given): the outcome was inactive.

As to `CCCCSP(=O)(SCCCC)SCCCC`, the AC50 is 79.8 µM (active).

For `CC[C@H](C)[C@H]1O[C@]2(C=C[C@@H]1C)C[C@@H]1C[C@@H](C/C=C(\C)[C@@H](O[C@H]3C[C@H](OC)[C@@H](O[C@H]4C[C@H](OC)[C@@H](NC)[C@H](C)O4)[C@H](C)O3)[C@@H](C)/C=C/C=C3\CO[C@@H]4[C@H](O)C(C)=C[C@@H](C(=O)O1)[C@]34O)O2`, the molecule was called inactive.

Take `CCOC(=O)COc1cc(-c2nn(C)c(OC(F)F)c2Cl)c(F)cc1Cl`: the result was inactive.

`CCc1cccc(CC)c1N(COC)C(=O)CCl`: the call was inactive.

`N#CSCSC#N`: the call was inactive.
